Activity calls are given as the source filed them.
How the values were obtained:
[1] = small molecules captured by biotinylated probe aFSTL3 – biochemical, small-molecule microarray, fluorescence 635/667, stem cell growth factor project, primary screen (AID 1064); details: higher = more signal;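 also: measures binding of the biotinylated anti-FSTL3 antibody to printed compounds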
[2] = binders from COS7 lysate, DM2A8 probe, primary screen, torsin A project, cell lysate, small-molecule microarray, fluorescence 635/667 (AID 1065); details: higher = more signal, COS7 lysate expressing mutant human TOR1A
[3] = small molecules captured by biotinylated probe aFGF2 – biochemical, small-molecule microarray, fluorescence 635/667, stem cell growth factor project, primary screen (AID 1067); details: higher = more signal;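 also: measures binding of biotinylated aFGF2 protein to printed compounds on slides; z-score merges feature fluorescence and signal-to-noise across triplicate slides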
[4] = small molecules captured by biotinylated probe aFGF10 – biochemical, small-molecule microarray, fluorescence 635/667, stem cell growth factor project, primary screen (AID 1071); details: higher = more signal;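 also: score merges 667 nm spot intensity and signal to noise from triplicate slides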
[5] = molecular target: Neurogenic locus notch homolog protein 2 (Homo sapiens) (UniProt Q04721); assay: small molecules binding Notch2 protein – biochemical, small-molecule microarray, 635 nm fluorescence, stem cell growth factors, primary screen (AID 1073); details: higher = more signal
Chain of Neurogenic locus notch homolog protein 2 (Homo sapiens) (Q04721 whole entry, looked up, canonical isoform): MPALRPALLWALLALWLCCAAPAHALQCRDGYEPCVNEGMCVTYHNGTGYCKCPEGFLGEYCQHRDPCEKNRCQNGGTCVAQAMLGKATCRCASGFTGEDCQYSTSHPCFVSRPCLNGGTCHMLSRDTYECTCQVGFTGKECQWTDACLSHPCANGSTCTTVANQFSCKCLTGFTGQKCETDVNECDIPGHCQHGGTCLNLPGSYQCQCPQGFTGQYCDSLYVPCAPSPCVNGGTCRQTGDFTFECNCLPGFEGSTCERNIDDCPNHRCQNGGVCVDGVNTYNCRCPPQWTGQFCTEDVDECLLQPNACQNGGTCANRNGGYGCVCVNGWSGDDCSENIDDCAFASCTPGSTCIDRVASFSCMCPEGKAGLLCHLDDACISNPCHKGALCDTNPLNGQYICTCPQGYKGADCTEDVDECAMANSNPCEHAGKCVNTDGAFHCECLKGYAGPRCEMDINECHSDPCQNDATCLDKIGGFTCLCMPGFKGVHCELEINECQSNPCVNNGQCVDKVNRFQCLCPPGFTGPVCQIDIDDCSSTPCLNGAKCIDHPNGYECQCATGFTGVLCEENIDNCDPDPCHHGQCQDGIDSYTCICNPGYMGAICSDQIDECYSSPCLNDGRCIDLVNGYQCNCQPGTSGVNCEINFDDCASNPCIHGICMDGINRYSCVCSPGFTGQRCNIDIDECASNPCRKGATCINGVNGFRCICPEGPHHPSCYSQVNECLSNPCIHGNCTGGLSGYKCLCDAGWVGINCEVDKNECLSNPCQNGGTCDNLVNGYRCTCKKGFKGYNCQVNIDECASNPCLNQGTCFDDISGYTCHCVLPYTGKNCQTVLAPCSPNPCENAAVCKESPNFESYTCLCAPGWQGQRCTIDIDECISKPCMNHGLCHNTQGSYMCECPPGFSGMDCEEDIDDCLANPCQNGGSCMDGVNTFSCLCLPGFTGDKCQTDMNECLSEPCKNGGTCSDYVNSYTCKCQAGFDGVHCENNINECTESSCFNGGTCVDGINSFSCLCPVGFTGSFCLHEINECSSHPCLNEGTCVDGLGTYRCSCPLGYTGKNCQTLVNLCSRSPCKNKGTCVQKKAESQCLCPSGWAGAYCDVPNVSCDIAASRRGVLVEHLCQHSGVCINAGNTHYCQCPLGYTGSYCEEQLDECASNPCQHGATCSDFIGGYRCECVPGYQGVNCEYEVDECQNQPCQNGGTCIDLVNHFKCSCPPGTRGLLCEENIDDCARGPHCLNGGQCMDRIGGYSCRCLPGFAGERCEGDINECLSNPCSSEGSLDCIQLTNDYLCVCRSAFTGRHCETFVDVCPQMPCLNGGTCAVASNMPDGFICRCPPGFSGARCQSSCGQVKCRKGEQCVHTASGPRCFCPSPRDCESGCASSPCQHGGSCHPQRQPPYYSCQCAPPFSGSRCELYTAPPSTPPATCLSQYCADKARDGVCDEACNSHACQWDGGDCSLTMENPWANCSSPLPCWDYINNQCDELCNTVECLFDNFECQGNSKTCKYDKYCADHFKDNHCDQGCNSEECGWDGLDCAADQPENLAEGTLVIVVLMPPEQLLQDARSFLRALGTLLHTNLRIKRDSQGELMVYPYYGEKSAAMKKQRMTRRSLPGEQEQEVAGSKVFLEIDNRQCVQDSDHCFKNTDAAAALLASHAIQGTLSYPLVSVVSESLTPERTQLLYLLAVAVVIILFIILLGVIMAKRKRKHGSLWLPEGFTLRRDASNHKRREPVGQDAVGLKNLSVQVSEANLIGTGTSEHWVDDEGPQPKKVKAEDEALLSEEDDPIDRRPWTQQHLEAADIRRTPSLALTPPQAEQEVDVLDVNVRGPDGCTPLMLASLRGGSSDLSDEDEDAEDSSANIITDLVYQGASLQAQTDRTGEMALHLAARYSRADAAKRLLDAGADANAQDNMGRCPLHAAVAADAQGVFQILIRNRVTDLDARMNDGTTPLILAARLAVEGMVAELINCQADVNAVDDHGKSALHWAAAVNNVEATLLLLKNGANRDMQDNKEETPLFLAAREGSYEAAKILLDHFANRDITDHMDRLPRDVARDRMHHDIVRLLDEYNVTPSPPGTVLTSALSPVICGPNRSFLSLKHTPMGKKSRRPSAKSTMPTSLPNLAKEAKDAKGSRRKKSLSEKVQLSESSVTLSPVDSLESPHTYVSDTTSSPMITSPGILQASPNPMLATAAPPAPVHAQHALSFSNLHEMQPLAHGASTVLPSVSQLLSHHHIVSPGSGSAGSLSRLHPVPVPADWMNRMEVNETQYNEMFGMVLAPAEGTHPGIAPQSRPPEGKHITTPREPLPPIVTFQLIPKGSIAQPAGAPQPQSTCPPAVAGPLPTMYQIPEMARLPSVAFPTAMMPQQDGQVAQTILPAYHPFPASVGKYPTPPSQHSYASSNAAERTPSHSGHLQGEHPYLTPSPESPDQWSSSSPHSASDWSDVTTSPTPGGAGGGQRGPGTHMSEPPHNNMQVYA

[6] = molecular target: Pro-neuregulin-1, membrane-bound isoform (Homo sapiens) (UniProt Q02297); assay: small molecules binding neuregulin-1 protein – biochemical, small-molecule microarray, fluorescence 635/667, psychiatric disease protein project, primary screen (AID 1075); details: NRG1 binding, 635 nm fluorescence, higher = more signal;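 also: score combines 667 nm spot fluorescence with signal to noise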
Chain of Pro-neuregulin-1, membrane-bound isoform (Homo sapiens) (Q02297 whole entry, looked up, the tested form may be a part, canonical isoform): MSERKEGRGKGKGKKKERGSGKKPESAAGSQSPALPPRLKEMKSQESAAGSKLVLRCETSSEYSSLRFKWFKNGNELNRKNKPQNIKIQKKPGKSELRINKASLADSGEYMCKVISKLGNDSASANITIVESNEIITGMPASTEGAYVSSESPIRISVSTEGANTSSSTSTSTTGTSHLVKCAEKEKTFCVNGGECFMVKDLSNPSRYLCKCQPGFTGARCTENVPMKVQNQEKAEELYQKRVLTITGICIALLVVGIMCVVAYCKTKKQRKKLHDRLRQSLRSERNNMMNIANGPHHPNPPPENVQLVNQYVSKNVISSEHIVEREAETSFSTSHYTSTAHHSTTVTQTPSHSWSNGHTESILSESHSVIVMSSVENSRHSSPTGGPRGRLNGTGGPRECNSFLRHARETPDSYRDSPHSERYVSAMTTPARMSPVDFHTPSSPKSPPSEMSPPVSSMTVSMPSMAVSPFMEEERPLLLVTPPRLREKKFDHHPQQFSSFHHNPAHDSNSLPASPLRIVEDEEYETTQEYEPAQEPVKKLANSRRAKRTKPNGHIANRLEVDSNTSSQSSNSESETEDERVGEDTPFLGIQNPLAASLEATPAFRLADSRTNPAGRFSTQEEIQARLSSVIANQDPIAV

[7] = tested on: Neuregulin-1 EGF-like domain; assay: small molecules binding NRG1 EGF domain – biochemical, small-molecule microarray, 635 nm fluorescence, primary screen (AID 1081); details: higher = more signal;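 also: binding of the protein to compounds printed on small-molecule microarray slides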
[8] = FRG1 expression reporter modulators in myotubes – cell-based, C2C12 myotubes, firefly/Renilla luciferase, luminescence, FRG1 inhibition for FSHD, primary screen (AID 1084); details: FRG1 promoter luciferase, higher = more signal, called active from +8 up or from −8 down
[9] = small molecules captured by biotinylated probe aFST – biochemical, small-molecule microarray, fluorescence 635/667, stem cell growth factor project, primary screen (AID 1086); details: higher = more signal;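 also: score merges 667 nm fluorescence with signal-to-noise of each printed compound spot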
[10] = binders of probe aHhip on microarray, primary screen, stem cell growth factor project, biochemical, small-molecule microarray, fluorescence 635/667 (AID 1087); details: higher = more signal;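 also: score merges spot fluorescence at 667nm with spot signal to noise ratio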

Row | SMILES | composite z-score [1] | composite z-score [2] | composite z-score [3] | composite z-score [4] | composite z-score [5] | composite z-score [6] | composite z-score [7] | z-score [8] | composite z-score [9] | composite z-score [10]
1 | CN1C(=O)C2C=CC(C(O)C#Cc3ccccc3)N(N3CCCCC3)C2C1=O (stereo not given) | 0.819 | 1.34 | 0.454 | 0.762 | 1.44 | 1.19 | 1.19 | -0.995 (inactive) | 1.16 | -0.0655
2 | COC(=O)[C@@]1(Cc2ccc(OC)cc2)[C@H]2c3cc(C(=O)N4CCCC4)n(CCN4CNCC4=O)c3C[C@H]2CN1C(=O)c1ccccc1 | 2.52 | 0.873 | 0.797 | 1.22 | 1.4 | 1.78 | 1.45 | 0.632 (inactive) | 2.37 | 3.13
3 | C=C[C@@H](COC(=O)OC(C)(C)C)N(Cc1ccc(OC)cc1)S(=O)(=O)c1ccc(Br)cc1 | -0.492 | 0.544 | -0.0598 | 0.0626 | 0.779 | 0.142 | 0.8 | -2.35 (inactive) | 0.481 | 0.0505
4 | C=CC(=C)[C@H]1Oc2ccccc2S(=O)(=O)N2CCC[C@@H]12 | 0.289 | 0.196 | -0.116 | -0.185 | -0.128 | -0.57 | -0.595 | -0.0188 (inactive) | 0.303 | -0.329
5 | O=C(c1ccccc1)N1C(=O)[C@]2(COC(c3ccc(OCCCO)cc3)=N2)Cc2ccccc21 | 0.303 | 0.863 | 0.11 | 0.879 | 0.839 | 1.72 | 1.34 | 1.23 (inactive) | 0.647 | -0.266
6 | CN(C)CCCCCCNC(=O)[C@@H]1C[C@@H]2C(=O)N[C@@H](Cc3ccccc3)C(=O)N2[C@@H]1c1ccc(O)cc1 | 0.361 | 1.57 | 0.0127 | 0.439 | 0.644 | 1.07 | 1.42 | 3.06 (inactive) | 0.901 | -0.0196
7 | COCCOC(=O)N1C(=O)[C@@]2(c3cc(C#CCCO)ccc31)[C@H](C(=O)N1CCCCCCC1)[C@H]1C(=O)O[C@H](c3ccccc3)[C@H](c3ccccc3)N1[C@@H]2c1ccc(OCCO)cc1 | 3.17 | 0.912 | 0.68 | 0.395 | 1.25 | 1.01 | 1.18 | -1.07 (inactive) | 2.87 | 0.0111
8 | CC(=O)NCCCC[C@@H]1NC(=O)[C@H]2C[C@@H](C(=O)NCCCCCCNC(=O)CS)[C@@H](c3ccc(O)cc3)N2C1=O | 0.993 | 1.42 | -0.0049 | 0.545 | -0.721 | 0.824 | 1.47 | 0.659 (inactive) | -0.555 | -0.108
9 | C=CCN1C(=O)[C@]2(O[C@H](CCn3cc([C@H](O)c4ccccc4)nn3)[C@@H]([Si](C)(C)c3ccc(OC)cc3)[C@@H]2C)c2ccccc21 | 0.202 | -0.602 | -0.0894 | -0.264 | -0.439 | 0.093 | -0.0113 | -0.356 (inactive) | -0.366 | -0.264
10 | C=CC1(C(=O)OC)CC=C(C(=O)OC)CC1 (stereo not given) | -0.219 | 0.191 | -0.0226 | 1.17 | 1.12 | 1.73 | 1.12 | -0.941 (inactive) | 0.0908 | 0.0623
11 | CCCC#C[Si](O[C@H](CC)c1cn(Cc2cccc(Cl)c2)nn1)(C(C)C)C(C)C | -0.468 | -0.139 | -0.0865 | 0.85 | 0.831 | -0.0184 | 1.15 | 0.414 (inactive) | 0.0751 | -0.137
12 | O=C1N(Cc2ccccc2)c2ccccc2[C@@H]2OC(c3ccc(OCCCO)cc3)=N[C@]12CCS(=O)(=O)c1ccccc1 | 0.625 | 0.206 | 0.0111 | -0.23 | 0.888 | 1.03 | 1.28 | -2.27 (inactive) | 1.15 | -0.253
13 | CCC(CC)C(O)C1C=CC2C(=O)NC(=O)C2N1Nc1ccc(Cl)cc1Cl (stereo not given) | 0.494 | 0.318 | 0.133 | 0.309 | 1.42 | 0.971 | 1.08 | -1.71 (inactive) | 0.812 | 0.0749
14 | CCOC(=O)C[C@H]1[C@H](OC(=O)c2ccc(C(=O)c3ccccc3)cc2)[C@@H](NC(=O)c2ccccc2)c2cc(OCCCO)ccc2N1C(=O)c1ccc2ccccc2n1 | -0.416 | 0.0991 | -0.0206 | 0.234 | 1.27 | 0.682 | 0.417 | -0.266 (inactive) | 0.314 | 0.107
15 | COc1cc2c(cc1O)C(C1CC1)N(Cc1sc3ccccc3c1Cl)CC2 (stereo not given) | 0.0766 | 0.602 | -0.135 | 0.0173 | 0.182 | -0.214 | 1.23 | 0.566 (inactive) | -0.145 | -0.0994
16 | O=C1C[C@@](C(=O)NCCN2CCOCC2)(c2ccc([N+](=O)[O-])cc2)[C@@H](c2ccc(CO)cc2)N1CC12CC3CC(CC(C3)C1)C2 | -0.243 | 0.667 | -0.0692 | 0.573 | 1.51 | 1.58 | 1.39 | -2.76 (inactive) | 0.669 | 0.155
17 | NC(=O)[C@@H]1[C@H]2C(=O)O[C@H](c3ccccc3)[C@H](c3ccccc3)N2[C@H](c2ccc(O)cc2)[C@@]12C(=O)Nc1ccccc12 | 0.241 | -0.933 | -0.179 | 0.0547 | -0.985 | 2.01 | 0.476 | 0.308 (inactive) | -0.114 | -0.314
18 | COc1cc2c(cc1OC)CN(C(=O)[C@@H]1[C@H]3C(=O)O[C@H](c4ccccc4)[C@H](c4ccccc4)N3[C@H](c3ccc(O)cc3)[C@@]13C(=O)Nc1ccccc13)CC2 | 0.113 | 0.797 | -0.0614 | 0.257 | 0.171 | 1.03 | 1.16 | 0.421 (inactive) | 0.0729 | 0.0854
19 | CCCC[C@H]1OB(O)C[C@H]2C1=C(COC)C[C@H]1C(=O)N(C)C(=O)[C@H]12 | -0.441 | 0.49 | -0.144 | 0.18 | 0.364 | -0.149 | 0.6 | 0.0329 (inactive) | 0.106 | -0.15
20 | CCC(CC)C(O)C1C=CC2C(=O)NC(=O)C2N1Nc1ccccn1 (stereo not given) | -0.164 | 0.247 | 0.0119 | 0.368 | 0.795 | 0.675 | 1.12 | 0.32 (inactive) | 0.305 | 0.0139
21 | O=C1C[C@]2(c3ccc([N+](=O)[O-])cc3)C(=O)N(CC(F)(F)F)c3cc(CO)ccc3[C@H]2N1C1CCCCC1 | 0.342 | -0.819 | -0.148 | -0.91 | -0.488 | -0.722 | -1.5 | 0.0655 (inactive) | -0.167 | -0.226
22 | C=CCC(OC(C)=O)[C@@H]1[C@@H](N(Cc2ccc(-c3ccccc3)cc2)C(=O)Cc2ccc(OC)cc2)c2cc(OCCCO)ccc2N1C(=O)Cc1ccc2ccccc2c1 (stereo not given in full) | -0.214 | 0.735 | -0.0891 | 0.0163 | -0.299 | -0.32 | -0.504 | -0.952 (inactive) | 0.0346 | -0.144

Reference: PubChem BioAssay
